# About 8,600 (12%) of roughly 69,000 compounds showed an effect of 50% or more. What follows is part of a selection rich in strong results, with near analogues and random picks from the rest.
# System: Plasmodium berghei
# Assay: Screen against P. berghei liver stage (PbLuc), transformed with Luciferase, at 10uM
# Assay type: functional, HepG2
# Settings: tested at 10 uM
row,SMILES,INHIBITION [%]
1,Cc1ccc(C(=O)N2C[C@@H](N3CCN(C)CC3)[C@H]3OCCC[C@H]32)cn1,10.4
2,Cc1nc(C(=O)N2CCC(c3nnc(Cn4ccnc4)n3C)CC2)cs1,-19.5
3,Cc1ccc2c(c1C)OCC2NCc1ccc(C#N)cc1 (configuration not stated),40.9
4,O=c1c(-c2ccnc(N3CCC[C@H]3CO)n2)cnc2sccn12,-4.82
5,Cc1nnc(SCCC(=O)N(C)Cc2ccc(F)cc2F)[nH]1,1.96
6,CN(C)CCN(C)S(=O)(=O)CC1CCOCC1,30.2
7,CCc1nc(N2CCC3(CC2)[C@H](O)C[C@@H]3O)ncc1C,-50.8
8,Cc1cc(CN2C[C@@H]3COC[C@]3(CNC(=O)c3ccco3)C2)no1,20.6
9,Nc1nc(C(=O)NCC2CCC3(CCNCC3)CO2)cs1 (configuration not stated),55.6
10,CCn1cnnc1CNS(=O)(=O)N1CCCC1c1ccc(C)o1 (configuration not stated),2.79
11,CC(=O)N1CCCC2(CN(Cc3ccc(F)cc3)CCO2)C1 (configuration not stated),-0.813
12,Cc1ccc(CNC(=O)Cc2c(C)nc3c(c2C)c(=O)[nH]n3C)cc1,29.4
13,COC(=O)C(C)(C)NC(=O)C1CC(=O)N(C)C1 (configuration not stated),35.1
14,COc1cccc2c1CCN(C(=O)NCc1nnc3ccccn13)C2,-102
15,CCN(CC)C(=O)[C@@H]1C[C@H](N)CN1c1noc(-c2ccccc2)n1,9.04
16,CCc1n[nH]c(C(=O)N2CCN(c3ccc4ccccc4c3)CC2)c1C,61.1
17,CC(=O)N(Cc1ncc(C(C)C)o1)C1CCN(Cc2cc(C)on2)C1 (configuration not stated),2.7
18,Cc1cnc(N2CCCC(c3ccccc3)C2)nc1-c1ccnn1C (configuration not stated),71
19,O=C1CCCN1C(CNS(=O)(=O)C1CC1)Cc1cccc(F)c1 (configuration not stated),58.5
20,CC(=O)N1CCCn2nc(CNS(=O)(=O)Cc3ccccc3)cc2C1,-3.83
21,CC(c1cccnc1)N(C)Cc1csc(-c2ccccn2)n1 (configuration not stated),-45.8
22,Cc1ccc2c(n1)N(C)CCN(C(=O)NC(C)C)C2,23.6

row,SMILES,INHIBITION [%]
1,CC(O)c1cn(CC2CCN(C(=O)c3cccc(N(C)C)c3)CC2)nn1 (configuration not stated),55.7
2,Cn1cc(Br)c(=O)c(NS(=O)(=O)c2ccccc2F)c1,-1.38
3,CS(=O)(=O)N1CC2(CCN(C(=O)c3csnn3)CC2)c2ccccc21,13.7
4,Cc1c(Cl)cccc1S(=O)(=O)N1C[C@H]2CC[C@@H](C1)N(C)C2=O,0.546
5,Nc1cc(CCC2CN(Cc3cccc(C(=O)O)c3)CCO2)ccn1 (configuration not stated),45.6
6,Cc1nc(CN2CCN(c3nc4c(s3)c(C)nn4C)CC2)cs1,73.9
7,CCCn1cc(C(=O)N2CCOC(c3nc(-c4cccs4)no3)C2)cn1 (configuration not stated),48.6
8,CCN1CCN(c2nsc(-c3cccnc3)c2C#N)CC1,36.6
9,CC(C)n1cnc2c1C(C(=O)N(C)C)N(Cc1ccccc1)CC2 (configuration not stated),4.61
10,COCCNC(=O)Nc1cccc(COCCOC(C)C)c1,18.6
11,COc1ccc(C(C)N2CCC(NS(C)(=O)=O)CC2)cc1Cl (configuration not stated),57.3
12,COCCNC(=O)CCNc1cc(C)nc(-c2ccncc2)n1,24
13,CCN(C)S(=O)(=O)N1CCC(C(O)c2ccc(F)cc2)CC1 (configuration not stated),51.1
14,CCC(=O)NCCCn1c(-c2cccnc2C)cc2cccnc21,10.9
15,CSCc1ccc(N2CCC(C(O)Cc3ccccc3)CC2)nc1 (configuration not stated),74.3
16,CC(=O)N1CCCN(Cc2cc(F)cc(Br)c2)CC1,33.4
17,CC(C)CN(C(=O)Nc1cccnc1)C1CC1,-18.5
18,C[C@H]1C(=O)NC[C@H]2CN(Cc3cccc(F)c3)C[C@H]21,23.5
19,O=S(=O)(c1cn[nH]c1)N1CCCC(O)(CN2CCOCC2)CC1 (configuration not stated),13.125
20,O=C(c1ccc(O)cc1)N1C[C@@H]2CCN(c3cccnc3)C[C@@H]2C1,46.2
21,CN1C[C@H](O)[C@]2(CCN(C(=O)COc3ccccc3)C2)S1(=O)=O,9.36
22,CCN(C)c1ncnc2c1CCN(C(=O)c1ccccn1)CC2,-54.5

row,SMILES,INHIBITION [%]
1,CCn1cc(NC(=O)C(C)n2ncc(Cl)c2C)c(C(=O)NCC(C)C)n1 (configuration not stated),11
2,CN1CCOC(C(=O)Nc2nnc(Cc3ccc(F)cc3)[nH]2)C1 (configuration not stated),-2.71
3,Cc1ccc2c(c1)CCC2NCc1c(C)nn(CCO)c1C (configuration not stated),-40.4
4,CC(=O)c1ccc(-n2ccc3nc(N4CCCC4)ncc3c2=O)cc1,-82.2
5,O=C(c1cccnc1)N1CCn2nnc(COc3cccnc3)c2C1,47.8
6,O=C(c1ncccn1)N1C[C@@H]2COC[C@]2(c2nnc(C3CC3)o2)C1,-36.5
7,COc1cc(C(=O)N2CCC(Nc3cccnc3)CC2)ccc1C,-22.1
8,COc1cc(C)c(-c2ccc(F)c3c2OC(CN)C3)cc1C (configuration not stated),55.1
9,O=S1(=O)c2cccnc2OC(Cc2ccccc2)CN1CC1CC1 (configuration not stated),24.5
10,CCCc1n[nH]c(C2CN(C(=O)CCc3cscn3)CCO2)n1 (configuration not stated),25.3
11,CCN(Cc1ccncc1)Cc1cn(-c2ccccc2)nn1,5.33
12,CCCN(CCC)S(=O)(=O)c1cc(NC(C)=O)ccc1C,71.2
13,CNCc1nc(-c2ccc3c(c2)OCO3)c[nH]1,8.4
14,CCCc1nc(C)c(C(=O)NCCNc2ncccc2C#N)s1,-24.2
15,CN(Cc1ccco1)C(=O)CN1C(=O)c2ccccc2C1=O,33.4
16,Nc1nc(CNc2ncnc3c2CCN(Cc2ccoc2)CC3)cs1,51.8
17,COc1cccc(-c2nc(C)c(C(=O)N[C@@H](CC(C)C)C(=O)O)s2)c1,-95.4
18,CCc1nnc2n1CC(CNCc1nnc(C(C)(C)C)o1)CC2 (configuration not stated),14.9
19,Cc1cnn(CC2CCN(CC(O)c3ccccc3Cl)CC2)c1 (configuration not stated),57.2
20,Cc1ccc(CNC(=O)NCc2ccco2)s1,10.7
21,c1cnc(-c2nn3c(CN4CCCCC4)nnc3s2)cn1,6.83
22,Cc1ccc(S(=O)(=O)N2CCCC(c3n[nH]cc3C(=O)N(C)C)C2)cc1 (configuration not stated),11.8

row,SMILES,INHIBITION [%]
1,CN(C)c1ncccc1CNS(=O)(=O)c1c(F)cccc1F,11.6
2,O=C(c1ccc2occc2c1)N1CCC(C(=O)O)(n2cccn2)CC1,60
3,CC(C)(NCCOc1ccc(CC#N)cc1)c1nccs1,-6.34
4,O=C(CCn1cncn1)NC1(c2cccc(Br)c2)CCC1,33.5
5,Cc1c(C(=O)N(C)c2ccccc2)cccc1N(C)S(C)(=O)=O,22.07
6,CCn1ncnc1C(C)NC(=O)C1CCN(C(C)C)CC1 (configuration not stated),-1.64
7,COc1ccc(C(=O)N2C[C@@H](NC(=O)N(C)C)[C@H](C(C)C)C2)c(OC)n1,54.6
8,CC(=O)N(Cc1noc(C2CC2)n1)C1CCN(Cc2cccnc2)C1 (configuration not stated),25.7
9,O=C(NCCSc1ccccc1)[C@H]1CNC[C@@H](C(=O)N2CCOCC2)C1,-1.09
10,CCN1C[C@H]2[C@@H](C1)N(c1ncc(F)cn1)CC[C@H]2OC,84.5
11,O=C(N1CCOCC1)N1C[C@@H]2CC[C@H]1CN(C1Cc3ccccc3C1)C2,-43.5
12,CCn1cc(CN2CCCN(C(=O)CCn3cc(C)cn3)CC2)cn1,52.5
13,Cc1ccccc1CCC1CCCN(C(=O)Cc2cc(=O)[nH]c(N)n2)C1 (configuration not stated),-33
14,CC(=O)N1CCCC1c1cncc(Oc2ccc(F)cc2)n1 (configuration not stated),11.1
15,Cc1nc[nH]c1C(=O)N1CCCC2(C1)C(=O)N(C)c1ccccc12 (configuration not stated),9.57
16,CCc1ccc2nc(C)cc(C(=O)N3C[C@H]4CCC[C@@]4(CO)C3)c2c1,25.5
17,CCCC(=O)N(C)CC(=O)Nc1ccc(Br)cn1,-9.37
18,Cc1nc(CN(CCS(C)(=O)=O)C(C)C)no1,49.3
19,CCN(Cc1ccc2c(c1)OCCO2)C(=O)c1ccc(C)[nH]c1=O,-4.43
20,CCOc1ccc(Cl)c(C(=O)N2CCN(c3ncccn3)CC2)n1,1.78
21,CC(C)NC(=O)[C@H]1C[C@H]2OCC[C@H]2N(Cc2ccc3ccccc3n2)C1,61.4
22,O=C(CSCc1ccccn1)N(Cc1ccsc1)C1CC1,36.2

row,SMILES,INHIBITION [%]
1,CN(C)S(=O)(=O)N1C[C@H]2CC[C@@H](C1)N(CCC(=O)NCc1ccco1)C2,66.9
2,CCc1ncc(C(=O)N2CCC(O)(CN3CCOCC3)C(C)(C)C2)cn1 (configuration not stated),10.9
3,NC(=O)c1cccc(C2CCN(c3ncccn3)CC2)n1,52.7
4,COCc1ccc(CNc2cncc(-n3cccn3)n2)cc1,-21.9
5,CCc1noc(C2CCCCN2C(=O)c2sccc2C)n1 (configuration not stated),40.8
6,CCn1cnnc1C1CCN(C(=O)COc2ccccc2OC)CC1,-41.6
7,COCCc1noc(Cn2c(=O)[nH]c3ccccc32)n1,-16.5
8,COc1cc(F)c(S(=O)(=O)Nc2cnc(O)cc2C)cc1OC,-3.83
9,CCN1CCO[C@@H]2CN(S(=O)(=O)c3cccs3)CC[C@@H]2C1,15.6
10,CCOC(=O)N1CCC(Oc2ccc(C(F)(F)F)cn2)CC1,-16.4
11,Cc1ccc(-c2nc(CNCC3CN(C)CCO3)co2)cc1 (configuration not stated),-12.2
12,CC(=O)NCCNc1nc(C2CCCC2)nc2c1cnn2C,5.23
13,CN[C@@H]1CCC[C@@H](Oc2ccccc2Oc2ccc(C)cc2)[C@@H]1O,60.2
14,COCCN1C[C@@H]2CN(c3cnccn3)C[C@@H]2C1=O,14
15,OC(CN1CCN(Cc2cccc(F)c2)CC1)C1CC1 (configuration not stated),-16.5
16,CCN(CC(F)(F)F)C(=O)C1CCCN(Cc2cscn2)C1 (configuration not stated),-116
17,O=C(C1CC1)N1CC2(CCNCC2)c2cc(F)ccc21,-12.2
18,Cc1noc(CNC(=O)N2CCN(c3nc(C)c(C)s3)CC2)n1,10.5
19,CC(CCc1ccccc1)NC(=O)CN1CCOCC1 (configuration not stated),20.8
